Measurements taken from PubChem BioAssay (NCATS).
Results filed as inconclusive are left out. Entries that show only a call come without a potency. Active and inactive are the calls of the source. The call rests on the fitted dose curve; in most records, active means well fitted inhibition curve with a large enough effect; inconclusive means small, poorly fitted or top-dose-only effect; inactive means no such curve, though single readings can be large or run the other way.

Target: Retinaldehyde dehydrogenase 3 (Homo sapiens) (UniProt P47895)
Assay: qHTS for Inhibitors of the Aldehyde Dehydrogenase Family (ALDH1A3) Primary screen (AID 2061315)
Details: ALDH inhibition qHTS; series mostly up to 56 µM

Question: Which Potency does the source give for `Cc1cc2c(s1)c1cnn(Cc3ccc(C(C)C)cc3)c(=O)c1n2C` here?
Answer: The Potency was “inactive”.

Question: How did the Potency turn out when `Cc1ccc(OCCn2c(CCNC(=O)C(C)(C)C)nc3ccccc32)cc1` was run?
Answer: The Potency was “inactive”.

Question: `O=C(OCC#CCSc1nnc(-c2cccc3ccccc23)o1)c1cccc(F)c1` was tested. Which Potency did it give?
Answer: Its Potency is “inactive”.

Question: For `CC1(C)CC(=O)C2=C(C1)NC(Nc1nc3ccccc3o1)=NC21CCCC1`, which Potency is on record?
Answer: Its Potency is “inactive”.

Question: `CC1=C(C(=O)Nc2ccccc2Cl)C(c2ccccc2Br)N=C(Nc2nc3ccccc3o2)N1` (stereo not given) was tested. Which Potency did it give?
Answer: Its Potency is “inactive”.

Question: How did the Potency turn out when `O=C([C@H](Cc1ccc(O[S+](=O)([O-])c2cccc3cnccc23)cc1)N[S+](=O)([O-])c1cccnc1)N1CCN(c2ccccc2)CC1` was run?
Answer: The Potency was “inactive”.

Question: Which Potency does the source give for `COc1cccc(-c2ccc(-c3nc4ccccc4c(=O)[nH]3)o2)c1` here?
Answer: Its Potency is “inactive”.

Question: With `COC(=O)C1=CO[C@@H](O[C@@H]2O[C@H](CO)[C@@H](O)[C@H](O)[C@H]2O)C2C1C(=O)C[C@H]2C` (stereo not given in full) as the compound, how does the Potency read?
Answer: The Potency was “inactive”.

Question: For `O=[S+]([O-])(c1ccc2c(c1)OCCO2)N1CCN([S+](=O)([O-])c2c(Cl)cc(Cl)cc2Br)CC1`, which Potency is on record?
Answer: The Potency was “inactive”.

Question: With `COc1cc(O)c(C(CC(=O)N2CCC(Cc3ccccc3)CC2)c2ccc3c(c2)OCO3)c(OC)c1` (stereo not given) as the compound, how does the Potency read?
Answer: Its Potency is “inactive”.

Question: Which Potency does the source give for `Cc1csc(CNc2ncnc3ccc(-c4ccc5c(ccn5C)c4)cc23)c1` here?
Answer: The Potency was “inactive”.

Question: For `Cc1cccc(-c2ccc3ncnc(NCc4cc(C)cs4)c3c2)c1`, which Potency is on record?
Answer: Its Potency is “inactive”.

Question: How did the Potency turn out when `CN(C)c1cccc(-c2nccc(N3CCC(C(N)=O)CC3)n2)c1` was run?
Answer: Its Potency is “inactive”.

Question: Which Potency does the source give for `Cc1cnc(-c2ccccc2C(C)C)nc1NCc1ccc(-c2nn[nH]n2)cc1` here?
Answer: The Potency was “inactive”.

Question: How did the Potency turn out when `NC(=O)c1cccc(-c2noc(-c3ccccc3F)n2)c1` was run?
Answer: The Potency was “inactive”.

Question: For `C=CCSc1nnc(-c2cccc3ccccc23)o1`, which Potency is on record?
Answer: The Potency was “inactive”.

Question: For `O=C(Nc1ccc([S+](=O)([O-])Nc2nccs2)cc1)C1CCNCC1`, which Potency is on record?
Answer: The Potency was “inactive”.

Question: With `CC(=O)Nc1sc2c(c1-c1nc3ccccc3s1)CC(C)NC2` (stereo not given) as the compound, how does the Potency read?
Answer: The Potency was “inactive”.

Question: For `O=C(OCC#CCSc1nnc(-c2cccc3ccccc23)o1)c1ccc(C(F)(F)F)cc1`, which Potency is on record?
Answer: Its Potency is “inactive”.

Question: For `Cc1noc(C)c1-c1ccc2ncnc(NCc3ccc(-c4ccccc4)cc3)c2c1`, which Potency is on record?
Answer: The Potency was “inactive”.

Question: How did the Potency turn out when `O=C1CCc2cc(S(=O)(=O)Nc3ccc(F)c(Cl)c3)c(F)cc2N1` was run?
Answer: The Potency was “inactive”.

Question: For `Oc1ccc(CNCc2ccccc2F)c2cccnc12`, which Potency is on record?
Answer: The Potency was “inactive”.

Question: `Cc1cc(NC(=O)c2ccc(C)c(Nc3nccc(-c4cccnc4)n3)c2)cc(-n2cnc(C)c2)c1` was tested. Which Potency did it give?
Answer: The Potency was “inactive”.

Question: How did the Potency turn out when `CC(=O)O[C@@H]1c2c3c(cc(O)c2C(=O)O[C@@H]1C)O[C@@]1(C)[C@@H](O)C[C@H]2C(C)(C)C(=O)C=C[C@]2(C)[C@@H]1C3` was run?
Answer: The Potency was “inactive”.

Question: How did the Potency turn out when `NCCCC[C@H](N)C(=O)Nc1ccc(Cl)cc1C(=O)c1ccc[nH]1` was run?
Answer: The Potency was “inactive”.

Question: With `Cc1ccc(Nc2nc(-c3ccncc3)nc3ccccc23)cc1F` as the compound, how does the Potency read?
Answer: Its Potency is “inactive”.

Question: With `c1ccc2sc(-c3csc4c3CCNC4)nc2c1` as the compound, how does the Potency read?
Answer: The Potency was “inactive”.

Question: For `O=S1(=O)N=C(Oc2cccc(Br)c2)c2ccccc21`, which Potency is on record?
Answer: Its Potency is “inactive”.

Question: Which Potency does the source give for `COc1cccc(-c2ccc3ncnc(NCc4cccs4)c3c2)c1` here?
Answer: The Potency was “inactive”.

Question: Which Potency does the source give for `O=S(=O)(NCC1CCC(NS(=O)(=O)c2c(F)cccc2F)CC1)c1ccc2c(c1)OCCO2` (stereo not given) here?
Answer: The Potency was “inactive”.

Question: How did the Potency turn out when `COc1ccc(N2C(=O)c3ccccc3C2=O)cc1` was run?
Answer: The Potency was “inactive”.

Question: With `CCC(=O)NC(c1cccs1)c1cc(Br)c2cccnc2c1O` (stereo not given) as the compound, how does the Potency read?
Answer: Its Potency is “inactive”.

Question: `Cc1ccc(OCCn2c(CCNC(=O)c3cc([N+](=O)[O-])ccc3[N+](=O)[O-])nc3ccccc32)cc1` was tested. Which Potency did it give?
Answer: Its Potency is “inactive”.

Question: With `COc1cc(C2CC(=O)Nc3c2cc(Br)c2ccccc32)cc(OC)c1OC` (stereo not given) as the compound, how does the Potency read?
Answer: Its Potency is “inactive”.

Question: Which Potency does the source give for `CC(C)c1ccccc1-c1ncc(F)c(NCC2CCN(c3cnccn3)C2)n1` (stereo not given) here?
Answer: The Potency was “inactive”.

Question: `O=C(Nc1ccc2c(c1)OCCO2)c1ccc(-c2nc3ccccc3[nH]2)cc1` was tested. Which Potency did it give?
Answer: The Potency was “inactive”.

Question: Which Potency does the source give for `CC(=O)O[C@@H]1CC(C)=C2[C@H]1[C@H](C)CC[C@H]2/C=C(\C)C(=O)O` here?
Answer: The Potency was “inactive”.

Question: Which Potency does the source give for `NC(=O)C1CCN(c2nc(-c3ccccc3Br)cs2)CC1` here?
Answer: Its Potency is “inactive”.

Question: How did the Potency turn out when `CC(O)c1ccc(-c2ccc3ncnc(NCCc4cnc[nH]4)c3c2)o1` (stereo not given) was run?
Answer: The Potency was “inactive”.

Question: How did the Potency turn out when `C=C(C)C(=O)O[C@H]1CC2=CC(C/C(C)=C\[C@H]3OC(=O)C(=C)[C@H]13)OC2=O` (stereo not given in full) was run?
Answer: Its Potency is “inactive”.
